Screens deposited in PubChem by National Center for Advancing Translational Sciences (NCATS).
Hits are enriched below; roughly 12% of the tested compounds scored in any of these assays.
BAZ2B block: BAZ2B (human) inhibition. Q9UIF8. AlphaScreen BAZ2B-H3K14Ac peptide displacement. Potency, µM (doses to about 114 µM), without a hit: top-dose activity change, negative = inhibition, hits mostly inhibitors. 4.4% of 360,000 active; note: % is set by controls: 0 for no effect and ±100 for the full control effect; nearly all actives have a fitted effect of over 60% in size
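Protein-peptide AlphaScreen: BAZ2B 50 nM, b-H3K14Ac 50 nM, 1x PBS pH 7.4 + 0.01% Tween-20. Preincubation 30 min RT; cpd 30 min RT (top 110 uM); beads 20 min RT, light-protected.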
HP1b binding inh: blocks HP1-beta chromodomain binding to methylated histone tails; P83916; AlphaScreen HP1-beta / biotin-H3K9me3 peptide binding; Potency, µM (highest dose often 114 µM), for inactives: at the highest dose activity change, negative = inhibition, actives largely listed as inhibitors; 0.56% of 390,000 active; AID 540317; note: nearly all actives have a fitted effect of over 70% in size
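AlphaScreen: HP1-beta (50 nM) preformed 30 min with biotin-H3(1-18)K9me3 peptide (50 nM) in PBS pH 7.4, 0.01% Tween-20. Compound added for 30 min at RT, then streptavidin donor/nickel chelate acceptor beads (10 ug/mL) for 30 min.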
Sfp inh: inhibitors of Bacillus subtilis Sfp phosphopantetheinyl transferase. Q9F4F7. Biochemical Sfp PPTase activity, qHTS. Potency, µM, without a hit: largest response in the series, negative = inhibition, usual class: inhibitors. 3.5% of 310,000 active. AID 1490;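 note: the enzyme is Sfp with the accession as filed and its product quenches rhodamine fluorescence; 0% = enzyme reaction without inhibitor and -100% = no enzyme wells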
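Step 1, compound plus 15 nM Sfp-PPTase, 15 min, room temperature. Step 2, add rhodamine-CoA (5 uM) and BHQ-2-YbbR (12.5 uM). Step 3, read 525/598 nm fluorescence at 0 and 30 min.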
JMJD2A Tudor inh: JMJD2A Tudor domain (human) inhibition | 4.4% of 390,000 active | AlphaScreen JMJD2A-Tudor / H3K4me3 peptide binding | Potency, µM (titrated, usually from 114 µM), for the others: top-dose activity change, negative = inhibition, most hits filed as inhibitors | O75164 | AID 504339; note: % is set by controls: 0 for no effect and ±100 for the full control effect; nearly all actives have a fitted effect of over 50% in size
PLK1 PBD block: PLK1 (human) polo-box domain binding inhibition; P53350; Plk1 PBD binding of FITC phosphopeptide, fluorescence polarization; Potency, µM, for inactives: max response, negative = inhibition, actives largely listed as inhibitors; 2.8% of 360,000 active; note: series mostly up to about 57 µM; % is set by controls: 0 for no effect and ±100 for the full control effect; nearly all actives have a fitted effect of over 65% in size
G9a inh: G9a (human) methyltransferase inhibition; Q96KQ7; G9a H3K9 monomethylation, AlphaScreen, 2 h; Potency, µM (series often up to 102 µM), without a hit: at the top dose activity, negative = inhibition, usual class: inhibitors; 8.8% of 350,000 active; AID 504332; note: % is set by controls: 0 for no effect and ±100 for the full control effect; nearly all actives have a fitted effect of over 75% in size
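Compounds were preincubated with 20 nM G9a for 15 min, after which biotinylated H3K9 peptide (500 nM) and SAM (20 uM) started a 2 h room-temperature reaction. Monomethylated product was quantified by antibody-based AlphaScreen chemiluminescence.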
Starred values were filed as active, the others as inactive; ? = inconclusive; . = no result given; ! = not active in a repeat; [ ] = remark or other dose. Calls come from the whole dose curve; as a rule, active = well fitted curve in the direction sought with a large enough effect; inconclusive = small, poorly fitted or top-dose-only effect, or another doubt; inactive = no such curve, though single readings can be large; an effect the other way counts as inactive or inconclusive. Potency is the fitted concentration of half-maximal effect.

SMILES | BAZ2B block | HP1b binding inh | Sfp inh | JMJD2A Tudor inh | PLK1 PBD block | G9a inh
COc1ccc(-c2cc(-c3ccc(O)cc3)nc(N)c2C#N)cc1OC | -34% | 72% | ? | 13% | -3% | 2%
NC(=O)[C@@H]1CCCNc2c(I)cc([N+](=O)[O-])cc2C(=O)N[C@@H](CO)C(=O)N[C@@H](Cc2ccc(O)cc2)C(=O)N1 | -35% | 19% | -4% | -26% | -6% | 45µM*
COc1ccc(C(NC(=O)/C=C/c2ccco2)c2ccc(OC)c(OC)c2)cc1 (stereo not given) | ? | -1% | 20µM* | -16% | 1% | 18µM*
C=C(C)Cn1c(SCC(=O)N/N=C/c2ccccc2)nc2ccccc2c1=O | -1% | 13% | 79µM* | -10%[57.1 µM] | ? | 11%[59 µM]
O=C(NNS(=O)(=O)c1ccccc1)C1CCN(S(=O)(=O)c2ccc(Cl)cc2)CC1 | 7% | 31% | 2% | 13% | -1% | 19%[59 µM]
Cc1ccc(OCC(O)C(C)NC(C)C)c2c1CCC2 (stereo not given) | . | . | 14% | . | . | 35%[12.7 µM]
COCCN(C(=O)C1CCN(C(=O)c2ccccc2C)CC1)c1c(N)n(CC(C)C)c(=O)[nH]c1=O | ? | -12% | . | 89µM* | ? | 1.6µM*
Cc1ccc(N2CCN(C(=O)c3ccccc3NC(=O)c3ccccc3C(=O)O)CC2)cc1 | -36% | 24% | 15% | -20% | -8% | 56µM*
Cc1ccc2c(c1)[nH]c1c(=O)n(CCN3CCNCC3)cnc12 | 0% | 35% | 16% | -18% | -9% | 45µM*
COc1cccc(NC(=S)/C(=C(\[O-])c2ccc(OC(F)F)cc2)[n+]2ccccc2)c1 | -31% | 4% | 50µM* | -30% | -25% | 18µM*
CC1CCCN(C(=O)CN2C(=O)CSc3ccc(S(=O)(=O)N4CCOCC4)cc32)C1 (stereo not given) | -3% | 18% | 1% | -18% | 27µM* | 15%[59 µM]
CC(C)N1CCc2c(sc(NC(=O)c3ccc([N+](=O)[O-])o3)c2C(N)=O)C1 | ? | . | 1% | . | . | ?
N#C/C(=C(/O)COC(=O)c1ccc(C#N)cc1)c1nc2ccccc2s1 | ? | 29% | 50µM* | ? | ? | ?
Cc1[nH]c2ccccc2c1SCC(=O)O | -22% | 35% | 5% | -10% | -7% | ?
COc1cccc(C(c2nnnn2C(C)(C)C)N2CCN(C3CCCCC3)CC2)c1OC (stereo not given) | 5% | 24% | 17% | -8% | -4% | 0%
Cc1cc(NC(=O)c2cccc(S(=O)(=O)N3CCCCCC3)c2)n(-c2ccccn2)n1 | 15% | 19% | 7% | ? | ? | 12%[59 µM]
Cc1ccc2nc(Cl)c(/C=N/NC(=O)CN3CCOCC3)cc2c1 | . | 17% | . | 0% | -1% | .
CCC1CCCCN1S(=O)(=O)c1ccc(C(=O)Nc2nnc(C3CC3)o2)cc1 (stereo not given) | 50µM* | 50% | 14% | -17% | -6% | .
CCOc1cc(/C=C(/C#N)C(=O)Nc2ccc(O)cc2)cc(Br)c1O | -37% | -13% | -10% | -27% | 38% | 50µM*
O=C(CC(c1ccco1)S(=O)(=O)c1ccccc1)c1ccc(F)cc1 (stereo not given) | -33% | -2% | 7.9µM* | -30% | -13% | 3.5µM*
O=C(O)Cn1cnc2scc(-c3cccs3)c2c1=O | ? | 14% | 56µM* | -17% | -19% | ?
O=C1C(=C(O)c2ccccc2)C(=O)c2ccccc21 | -5% | -1% | -15% | 89µM* | -10% | ?
COc1ccc([C@@H]2C=C(C(=O)O)O[C@H](OCCCCO)C2)cc1 | 79µM* | 34% | 27% | ? | -4% | -10%[12.7 µM]
O=C(Cc1cccs1)Nc1nnc(-c2ccncc2)s1 | -30% | 17% | 16% | -27% | -8% | 6%[12.7 µM]
COC(=O)N1CCC2(CCN(Cc3cc(C(F)(F)F)cc(C(F)(F)F)c3)CC2)CC1 | . | . | 9% | . | . | -2%[12.7 µM]
SMILES | BAZ2B block | HP1b binding inh | Sfp inh | JMJD2A Tudor inh | PLK1 PBD block | G9a inh
COc1ccc(-c2nc3cnc(N4CCOCC4)nc3n(-c3ccccc3)c2=O)cc1 | . | . | 27% | . | . | 5%[0.501 µM]
CCCCCn1c(=N)n(CC(O)COc2ccccc2OC)c2ccccc21 (stereo not given) | -9% | 9% | 25µM*! | -25% | -9% | -50%
C=CCn1c(SCC(=O)Nc2cccc(S(N)(=O)=O)c2)nnc1C1CCCCC1 | 12% | 31% | . | -2% | 0% | 9%[2.33 µM]
COc1ccc(C(=O)CSc2nnc(NC(=O)C3CC(=O)N(c4ccccc4C)C3)s2)cc1 (stereo not given) | 5% | 8% | -14% | -11% | -7% | 35µM*
COc1cc2nc(N(CCCN(C)C)C(=O)c3ccc(S(=O)(=O)N4CCc5ccccc54)cc3)sc2cc1OC | ? | ? | . | 50µM* | -20% | 11µM*
Cc1ccc(S(=O)(=O)Nc2cc3c(cc2Cl)n(C)c(=O)c(=O)n3C)cc1 | -4% | 24% | . | -3% | . | -38%[59 µM]
C[C@]12C=CC(=O)C=C1CC[C@@H]1C2[C@@H](O)C[C@@]2(C)C1CC[C@]2(O)C(=O)COC(=O)CCC(=O)O (stereo not given in full) | -5% | 41% | 8% | -2% | 3% | -4%
CC(=O)N1CCN(c2ccc(NC(=O)c3cc4ccccc4o3)cc2)CC1 | -24% | 29% | 13% | 0% | 2% | -37%
CCCNC(=O)C1(C)CCCN(C(=O)c2c(F)ccc(C)c2F)C1 (stereo not given) | . | . | . | . | -7% | .
Cc1ccc(C(=O)Nc2c(-c3cccs3)nc3cc(C)ccn23)cc1 | 14% | 24% | -16% | -7% | -3% | 4%[59 µM]
Cc1ccc(-n2c(-c3ccncc3)n[nH]c2=S)cc1 | -2% | 5% | -6% | 22µM* | 0% | 8.9µM*
NS(=O)(=O)c1ccc(CNC(=O)Cc2cccs2)cc1 | 56µM* | 18% | 1% | ? | -16% | 71µM*
O=C1C(Cl)=C(NCCN2CCOCC2)C(=O)c2ccccc21 | -38% | ? | 1% | -35% | 0% | ?
Cc1cccc(C(C)C)c1NC(=O)c1ccc2c(c1)CCN2S(C)(=O)=O | 2% | 49% | . | 3% | . | 8%[59 µM]
CC[C@H](C)[C@H](NC(=O)[C@H](Cc1ccc(O)cc1)NC(=O)[C@H](Cc1cnc[nH]1)NC(=O)[C@H](CCCNC(=N)N)NC(=O)[C@H](CC(C)C)NC(=O)[C@H](C)NC(=O)[C@H](CO)NC(=O)[C@H](Cc1ccc(O)cc1)NC(=O)[C@H](Cc1ccc(O)cc1)NC(=O)[C@H](CCCNC(=N)N)NC(=O)[C@H](C)NC(=O)[C@H](CCSC)NC(=O)[C@H](CC(=O)O)NC(=O)[C@H](CCC(=O)O)NC(=O)[C@H](C)NC(=O)[C@@H]1CCCN1C(=O)[C@H](C)NC(=O)[C@H](CC(=O)O)NC(=O)[C@H](CCC(=O)O)NC(=O)CNC(=O)[C@@H]1CCCN1C(=O)[C@H](CC(N)=O)NC(=O)[C@H](CC(=O)O)NC(=O)[C@@H]1CCCN1C(=O)[C@H](CCCCN)NC(=O)[C@H](CO)NC(=O)[C@@H]1CCCN1C(=O)[C@@H](N)Cc1ccc(O)cc1)C(=O)N[C@@H](CC(N)=O)C(=O)N[C@@H](CC(C)C)C(=O)N[C@@H](CC(C)C)C(=O)N[C@H](C(=O)N[C@@H](CCCNC(=N)N)C(=O)N1CCC[C@H]1C(=O)N[C@@H](CCCNC(=N)N)C(=O)N[C@@H](Cc1ccc(O)cc1)C(N)=O)[C@@H](C)O | . | . | -21% | . | . | .
O=C(Nc1ccc(Cl)cc1)NC1(C(=O)NCCCN2CCOCC2)CCCCC1 | 3% | 67% | 2% | 8%[11.4 µM] | -17% | -15%[12.7 µM]
Brc1ccc(/C=N/Nc2ccc3ccccc3n2)cc1 | -7% | 15% | ? | -20% | -7% | 12%[0.0925 µM]
CCCn1c(=O)c(C(=O)OCC)c(O)c2cc(Br)ccc21 | -8% | 31% | 8% | -20% | -13% | ?
